An excerpt weighted towards active compounds, which were near 5.7% of everything screened.
GLP-1R agonist = agonists of human GLP-1 receptor; P43220; HEK293 GLP-1R CRE-luciferase, luminescence, 4-6 h; cells express a hypersensitive GLP-1R form; Potency, µM (top dose mostly 45.6 µM), for inactives: top-dose activation, actives largely listed as activators; 380,000 compounds, 0.007% hits; also: potency is read from the fitted curve at half-maximal effect; % of control where 0% means no effect
GLP1R cytotox = cytotoxicity counter-screen for GLP-1 receptor inverse agonists | 410,000 compounds, 0.13% hits | AID 624418 | Potency, µM (top dose mostly 38.3 µM), without a hit: top-dose activity change, negative = inhibition, most hits filed as inhibitors | HEK293 cAMP-luciferase reporter cells, luminescence, 24 h;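 also: loss of luciferase light is scored as toxicity; potency is read from the fitted curve at half-maximal effect; % is scaled to controls: 0 for no effect and ±100 for the full control effect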
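1536-well qHTS counterscreen of the MLSMR; 200 cells/uL, 12 h pre-incubation, 23 nL cpd, 24 h at 37 deg C 5% CO2, luciferase detection reagent, 12 min RT, luminescence. Inhibition = undesired.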
ClpP mod = qHTS Assay for Activators of ClpP; purified B. subtilis ClpP, FRET peptide cleavage, 20 min; Potency, µM (top dose mostly 57.5 µM), for inactives: at the top dose activity change, negative = active; 340,000 compounds, 1.9% hits; AID 651965, 2013; active = well fitted falling curve with a large enough effect; inconclusive = small, poorly fitted or top-dose-only effect; inactive = no such curve, though single readings can be large or run the other way; also: potency is read from the fitted curve at half-maximal effect; the source files actives as falling curves though it sought activators and does not explain the sign; nearly all actives have a fitted effect of over 65% in size
Target sequence (P80244 whole entry, looked up): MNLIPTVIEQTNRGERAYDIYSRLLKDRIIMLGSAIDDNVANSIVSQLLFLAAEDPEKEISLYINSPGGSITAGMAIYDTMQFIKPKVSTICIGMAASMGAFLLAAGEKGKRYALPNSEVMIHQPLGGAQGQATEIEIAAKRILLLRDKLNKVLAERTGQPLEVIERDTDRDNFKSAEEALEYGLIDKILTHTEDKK
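Purified B. subtilis ClpP, 10 microg/mL final in Tris/HCl pH8 with KCl, BSA, glycerol and Tween-20, cleaved an Abz/nitrotyrosine-quenched decapeptide. Fluorescence (ex 320, em 430) was read at 0 and 20 min at room temperature. Delta was normalized to 5.8 microM ADEP and DMSO/no-enzyme controls.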
DRD3 antagonist = blocks the human D3 dopamine receptor | P35462 | D3R cells, DiscoveRx beta-arrestin luminescence, antagonist mode; hits give low values | max response, negative = inhibition, % | 360,000 compounds, 2.5% hits; in the data active = max response below about -50%; inconclusive = no clear call, values can overlap the other calls; also: % is scaled to controls: 0 for no effect and ±100 for the full control effect
Target sequence (P35462 whole entry, looked up): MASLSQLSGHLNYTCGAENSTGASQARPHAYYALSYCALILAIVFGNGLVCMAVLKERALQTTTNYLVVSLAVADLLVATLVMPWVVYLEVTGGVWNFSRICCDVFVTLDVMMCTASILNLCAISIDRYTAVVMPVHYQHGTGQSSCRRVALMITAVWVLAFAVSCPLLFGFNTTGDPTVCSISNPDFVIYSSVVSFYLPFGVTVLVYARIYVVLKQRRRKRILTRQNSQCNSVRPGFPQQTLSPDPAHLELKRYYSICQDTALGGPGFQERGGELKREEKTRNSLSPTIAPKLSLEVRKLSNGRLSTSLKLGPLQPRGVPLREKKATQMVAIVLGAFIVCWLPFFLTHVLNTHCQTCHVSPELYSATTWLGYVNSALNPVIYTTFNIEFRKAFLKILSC
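Cells expressing the human receptor were seeded at 1500 cells/well, incubated overnight at 37 degrees C in 5% CO2, then exposed to library compounds with dopamine controls for 90 minutes at 37 degrees C before luminescent detection.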
DRD3 agonist = activates the human D3 dopamine receptor; max activation, %; P35462; 410,000 compounds, 0.58% hits; D3R DiscoveRx beta-arrestin cells, luminescence, 90 min; in the data active = max activation above about 30%; also: 0% is about no effect
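Agonist-mode cell screen: cells plated at 1500/well and incubated overnight at 37 °C, then exposed to library compounds for 90 min at 37 °C. Detection reagent was added for 30–60 min at room temperature, and luminescence was read.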
GLP1R inv ag = acts as inverse agonist at human GLP-1 receptor. P43220. HEK293 GLP-1R CRE-luciferase, luminescence, 24 h; GLP-1R form is constitutively active. Potency, µM (series often up to 38.3 µM), for inactives: top-dose activity change, negative = inhibition, hits mostly inhibitors. 410,000 compounds, 1.6% hits. AID 624417; also: potency is read from the fitted curve at half-maximal effect; % is scaled to controls: 0 for no effect and ±100 for the full control effect; nearly all actives have a fitted effect of over 55% in size
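Constitutively active GLP-1R drives a cAMP-responsive luciferase in stably transfected HEK293 cells; test compounds are added after overnight (12 h) attachment and left 24 hr, and signal loss in luminescence marks inhibition.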
* marks the source's active call; other numbers are inactive results; ? = inconclusive; nt = no result given. Unless noted, calls follow the shape of the dose curve; as a rule, active = well fitted curve in the direction sought with a large enough effect; inconclusive = small, poorly fitted or top-dose-only effect, or another doubt; inactive = no such curve, though single readings can be large; an effect the other way counts as inactive or inconclusive.

SMILES	GLP-1R agonist	GLP1R cytotox	ClpP mod	DRD3 antagonist	DRD3 agonist	GLP1R inv ag
CNS(=O)(=O)c1cc(C(=O)O)ccc1OC	0%	1%	nt	5	2	14%
COc1ccc(-c2c(N)cnc(C(=O)O)c2C)c(OCc2ccccc2)c1OC	-1%	0%	5%	0	3	-1%
Cc1ccccc1C(=O)NC(=S)Nc1ccc(S(=O)(=O)N2CCN(C)CC2)cc1	5%	2%	2%	-12	-3	2%
O=C(c1ccc(Cl)cc1)C1CCN(Cc2ccccc2)CC1	-1%	3%	0%	-114*	-19	?
Cn1c(-c2ccc(F)cc2)cnc1NCc1cccc(F)c1	6%	?	-3%	?	-5	?
O=C(NCCC1=CCCCC1)C1CCCN(S(=O)(=O)c2cccc3cccnc23)C1 (stereo not given)	1%	?	3%	13	-10	7.9µM*
COc1ccccc1C1/C(=C(/O)c2ccc(C)cc2)C(=O)C(=O)N1CC(C)O (stereo not given)	-14%	-5%	28µM*	51	2	2%
Cc1ccc(C(=O)NCCN2C3=NC[C@H](C)N3C[C@H]2Cc2ccc(O)cc2)cc1Br	11%	0%	-2%	-58*	-62	-18%
Cc1ccc(CNCCCSc2nc(C)cc(C)n2)cc1	-5%	4%	1%	-92*	-26	-14%
Cn1c(=NC(=O)c2ccc(S(=O)(=O)N3CCCC3)cc2)sc2cc(F)ccc21	nt	-4%	1%	nt	6	1%
CCOC(=O)C1CCN(c2ncnc3c2cnn3-c2ccc(OC)cc2)CC1	8%	17%	?	17	33*	5%
CCOc1ccc(CN2C(=O)c3ccccc3Sc3ccc(C(=O)N4CCN(C)CC4)cc32)cc1	1%	-8%	0%	nt	4	-12%
CC1CN(C(=O)COc2ccc3ccccc3c2Br)CC(C)O1 (stereo not given)	9%	-1%	-2%	?	-27	-49%
O=C(Nc1ccc(C(F)(F)F)cc1)C1(c2cccs2)CCOCC1	nt	-2%	2%	nt	-6	?
CS(=O)(=O)N(CC(=O)NCCSc1ccccc1)c1cc(C(F)(F)F)ccc1Cl	-2%	5%	-2%	nt	2	?
CC(NC(=O)c1ccccc1F)c1nnc(SCC(=O)N2CCN(c3ccccc3)CC2)n1C (stereo not given)	4%	0%	25µM*	0	1	4%
Cc1ccc(CNc2ccc(O)cc2)cc1	?	-29%	-2%	-53*	14	216%
CCOC(=O)c1ccc(NC(=O)CCNS(=O)(=O)c2cc(Br)cnc2N)cc1	5%	-9%	-23%	8	5	?
COc1ccc(C2NN=C(c3c[nH]c4ccccc34)C2O)cc1 (stereo not given)	6%	-18%	-18%	-20	0	?
CN1CCN(c2nc(C#N)cc(-c3ccccc3)n2)CC1	0%	-13%	-4%	-74*	-11	13µM*
O=C1c2ccccc2C(=O)N1c1ccccn1	nt	nt	-2%	nt	nt	nt
CC(C)(C)n1nnnc1C(c1cccs1)N(Cc1ccc(Cl)cc1)CC1CCCO1 (stereo not given)	1%	-3%	-2%	-9	10	5µM*
O=C(NCCc1nc2ccccc2n1CCCOc1ccccc1Cl)C1CCCCC1	nt	nt	2%	nt	nt	nt
CCC(C)NC(=O)Cn1c(=O)n(-c2ccc(C)c(C)c2)c(=O)c2c(C)c(C(=O)N(CC)CC)sc21 (stereo not given)	nt	1%	2%	nt	3	13%
O=C(O)Cn1c(O)c(C2=c3ccccc3=NC2=O)sc1=O	0%	0%	-5%	?	1	1%
SMILES	GLP-1R agonist	GLP1R cytotox	ClpP mod	DRD3 antagonist	DRD3 agonist	GLP1R inv ag
CC1(C)CC[C@]2(C(=O)n3ccnc3)CC[C@]3(C)[C@H](C(=O)C=C4[C@@]5(C)C=C(C#N)C(=O)C(C)(C)[C@@H]5CC[C@]43C)[C@@H]2C1	-2%	-10%	-2%	?	-2	2.5µM*
NS(=O)(=O)c1ccc(NC(=S)NCc2ccccc2Cl)cc1	-4%	31%	-2%	-68*	-8	?
COc1ccc(/C=c2\s/c(=C\C(=O)C(C)(C)C)[nH]c2=O)cc1O	3%	?	1%	5	1	45%
COc1ccc(-c2cc3ccccc3oc2=O)cc1NC(=O)c1ccc(Br)o1	-8%	-18%	-28%	11	3	5%
CSC(=S)N/N=C/c1ccc(Br)cc1	-6%	11µM*	0%	9	0	?
CC1(C(=O)NS(=O)(=O)C2CC2)CCCN(C(=O)COCc2ccccc2)C1 (stereo not given)	6%	3%	1%	8	6	-18%
CC1=C(C(=O)OCc2ccccc2)C(c2ccc(C)o2)C2=C(CCCC2=O)N1 (stereo not given)	-1%	20%	-10%	12	1	3%
Cc1oc(-c2cccc(Cl)c2)nc1CN1CCC(C(=O)N2CCN(c3ccccn3)CC2)CC1	-7%	0%	-14%	-51*	-13	-35%
CC(=O)NC(c1ccccc1)c1nc(/C=C/c2ccccc2)cs1 (stereo not given)	-5%	-3%	-3%	57	6	5%
COc1ccc(OC)c(NC(=O)Cn2ccc3ccccc3c2=O)c1	2%	2%	-12%	nt	-4	2%
C[C@H](CO)N1C[C@H](C)[C@@H](CN(C)Cc2ccncc2)Oc2ncc(Br)cc2C1=O	-4%	?	-1%	-114*	-17	18%
O=C(CSc1nc2ccccc2nc1Cc1ccc(Cl)cc1)N1CCN(c2ccccc2F)CC1	nt	2%	-1%	nt	37*	7%
S=c1[nH]nc(-c2ccc(Br)o2)n1Cc1ccccc1	0%	2%	-4%	-82*	-37	?
O=C(c1ccncc1)c1ccc(NC(=O)c2cccs2)cc1	1%	10%	nt	4	-1	7%
COc1ccc(C(=O)Nc2ccccc2C(=O)Nc2cc(C)ccn2)cc1	5%	-6%	1%	-63*	3	6%
O=C(Nc1cccc(-c2cccc(Cl)c2)c1)C1CCN(Cc2ccc(CO)o2)CC1	6%	?	1%	0	-20	3.5µM*
O=C(Nc1cc(S(=O)(=O)N2CCCCC2)ccc1O)c1ccccc1NS(=O)(=O)c1ccc(F)cc1	1%	?	?	-2	4	?
CCCCC(=O)NC(Nc1cc(C)ccn1)(C(=O)OCC)C(F)(F)F (stereo not given)	-12%	-11%	25µM*	-21	2	?
COc1cc(NC2c3ccccc3C(=O)N2Cc2ccccc2Cl)cc(OC)c1 (stereo not given)	0%	-19%	-4%	-1	2	10µM*

Screening data (PubChem)
